Results published in PubChem BioAssay (NCATS).
Active and inactive are the calls of the source. Calls come from the whole dose curve.

The compounds below were run against Tumor susceptibility gene 101 protein (Homo sapiens) (UniProt Q99816) (assay: qHTS Validation Assay for Iinhibitors of HIV-1 Budding by Blocking the Interaction of PTAP/TSG101 (AID 485342)). Settings: TSG101-PTAP binding, fluorescence polarization, 4-point titration; series mostly up to 115 µM.
From the text: NIH Molecular Libraries Probe Production Network [MLPCN]
NIH Chemical Genomics Center [NCGC]
PI Name: Dr. Eric Freed, NCI
Stages of the HIV-1 replication cycle, specifically virus assembly and release, provide underexploited targets for the development of novel antiviral inhibitors. The late stages of HIV-1 replication are mediated by the Gag precursor protein, Pr55Gag. Expression of Pr55Gag is both necessary and sufficient for the production of virus-like particles from Gag-expressing cells. The Gag protein hijacks key host proteins involved in endocytic machinery of the host cell to promote endosomal processing and viral budding. The budding process requires a direct interaction between a […] (PTAP) motif in the p6 domain of Gag and the cellular endosomal sorting protein known as Tsg101. In this way, the Gag PTAP motif promotes the host cells to recruit viral particles to the plasma membrane where the new viral particles are released, effectively turning the host cells into viral factories. A fluorescence anisotropy assay has been developed to quantitatively measure the PTAP-Tsg101 interaction which can be used to screen for inhibitors of this interaction.
NCGC Assay Protocol Summary:
Two uL of the Tsg101 binding domain in buffer (10 mM HEPES pH 7.5; 0.15 M NaCl, 0.01% Tween 20; 3 mM EDTA;0.1 mM TCEP) was dispensed into Greiner black MB 1536-well plates (final concentration 10 uM). Then, 23 nL of compounds or DMSO were delivered to each well using a pin tool. Finally, 2 uL of a FITC-labeled peptide containing the PTAP motif (1) in the same buffer was dispensed (50 nM final concentration) and the binding was allowed to proceed for 20 min. at r.t. Fluorescent polarization was determined using FITC excitation and polarized emission filters on a Perkin Elmer Viewlux.
Keywords: Tsg101, PTAP, Gag, HIV, fluorescent polarization, MLSMR, MLPCN, NIH Roadmap, qHTS, NCGC

Tumor susceptibility gene 101 protein (Homo sapiens), sequence (Q99816 whole entry, looked up): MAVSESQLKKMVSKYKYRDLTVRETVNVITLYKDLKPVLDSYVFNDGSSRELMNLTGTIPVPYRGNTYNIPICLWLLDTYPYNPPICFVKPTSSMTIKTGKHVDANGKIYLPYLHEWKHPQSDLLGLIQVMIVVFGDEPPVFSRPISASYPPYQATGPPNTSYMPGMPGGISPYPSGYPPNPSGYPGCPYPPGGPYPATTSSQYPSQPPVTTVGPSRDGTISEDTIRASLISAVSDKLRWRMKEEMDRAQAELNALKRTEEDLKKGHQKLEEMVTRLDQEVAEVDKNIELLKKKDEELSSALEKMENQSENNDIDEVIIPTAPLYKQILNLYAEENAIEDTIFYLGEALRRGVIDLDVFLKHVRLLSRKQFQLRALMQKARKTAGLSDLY

SMILES | outcome
O=c1[nH]c2ccccc2n1CCCN1CCC(n2c(=O)[nH]c3cc(Cl)ccc32)CC1 | inactive
Cc1ncc(CNC(=O)N(CCCl)N=O)c(N)n1 | inactive
NCC1(CC(=O)O)CCCCC1 | inactive
CCCN1CCC[C@@H]2Cc3[nH]ncc3C[C@H]21 | inactive
CC(O)(CS(=O)(=O)c1ccc(F)cc1)C(=O)Nc1ccc(C#N)c(C(F)(F)F)c1 (centres undefined) | inactive
NCC(CC(=O)O)c1ccc(Cl)cc1 (centres undefined) | inactive
Cc1cccc(C)c1NC1=NCCCS1 | inactive
CC(=O)[C@H]1CC[C@H]2[C@@H]3CC[C@H]4C[C@](C)(O)CC[C@]4(C)[C@H]3CC[C@]12C | inactive
CN1C[C@H](CNC(=O)OCc2ccccc2)C[C@@H]2c3cccc4c3c(cn4C)C[C@H]21 | inactive
C=C(C)[C@H]1Cc2c(ccc3c2O[C@@H]2COc4cc(OC)c(OC)cc4[C@@H]2C3=O)O1 | inactive
NCC(O)c1ccc(O)cc1 (centres undefined) | inactive
CCCN1CCC[C@@H]2Cc3nc(N)ncc3C[C@H]21 | inactive
O=c1[nH]c2ccccc2n1C1CCN(CCCC(c2ccc(F)cc2)c2ccc(F)cc2)CC1 | inactive
CCC1(C2=NCCN2)Cc2ccccc2O1 (centres undefined) | inactive
Cc1cccc(C)c1NC(=O)CN1CCCC1=O | inactive
c1ccc(C2CC2)c(OCC2=NCCN2)c1 | inactive
N#CC(C#N)=Cc1ccc(O)c(O)c1 | inactive

SMILES | outcome
Cc1ccc(S(=O)(=O)N[C@@H](CCCCN)C(=O)CCl)cc1 | inactive
Fc1ccc(C(OCCN2CCN(CCCc3ccccc3)CC2)c2ccc(F)cc2)cc1 | inactive
CC[C@@H](CO)NC(=O)[C@@H]1C=C2c3cccc4c3c(cn4C)C[C@H]2N(C)C1 | inactive
COC[C@H]1OC(=O)c2coc3c2[C@@]1(C)C1=C(C3=O)C2CCC(=O)[C@@]2(C)C[C@H]1OC(C)=O (some centres undefined) | inactive
COc1ccc(C(CN(C)C)C2(O)CCCCC2)cc1 (centres undefined) | inactive
c1ccc2c(c1)OCC(C1=NCCN1)O2 (centres undefined) | inactive
CC(=O)[C@H]1CC[C@H]2[C@@H]3CC[C@H]4C[C@H](O)CC[C@]4(C)[C@H]3C(=O)C[C@]12C | inactive
C[C@@H]1O[C@@H](O[C@H]2C[C@@H](O)[C@]3(CO)[C@H]4[C@H](O)C[C@]5(C)[C@@H](C6=CC(=O)OC6)CC[C@]5(O)[C@@H]4CC[C@]3(O)C2)[C@H](O)[C@H](O)[C@H]1O | inactive
CC(C)=CCOc1c2occc2cc2ccc(=O)oc12 | inactive
COc1ccccc1N1CCNCC1 | inactive
NN=C(N)N | inactive
CNCC(O)c1ccc(O)cc1 (centres undefined) | inactive
CC(CCc1ccccc1)NC(C)C(O)c1ccc(O)cc1 (centres undefined) | inactive
O=C1NCN(c2ccccc2)C12CCN(CC1COc3ccccc3O1)CC2 (centres undefined) | inactive
CC[C@@H](CO)NC(=O)[C@@H]1C=C2c3cccc4[nH]cc(c34)C[C@H]2N(C)C1 | inactive
Nc1ccncc1 | inactive
CCCC(C)(COC(N)=O)COC(=O)NC(C)C (centres undefined) | inactive
